# Assay outcomes (PubChem BioAssay)
# An excerpt weighted towards active compounds, which were near 7.3% of everything screened.
# NPC1 prom act = qHTS Assay for NPC1 Promoter Activators; Huh7 NPC1 promoter luciferase reporter, 24 h; Potency, µM (doses to about 9.22 µM), inactives show top-dose activation, actives largely listed as activators; 320,000 tested, 2.4% active; note: % of control where 0% means no effect; nearly all actives have a fitted effect of over 60% in size
#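 Cells: Huh7 expressing luciferase under the NPC1 promoter, 1500/well. Seeded 2 h, compound added, incubated 24 h at 37 °C. Luciferase reagent, 10 min ambient, then luminescence.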
# FLuc modulator = qHTS profiling assay for firefly luciferase inhibitor/activator using purifed enzyme and Km concentrations of substrates (counterscreen for miR-21 project); Luciferin 4-monooxygenase (Photinus pyralis), P08659; purified FLuc, Km substrates, luminescence inhibition; Potency, µM (series often up to 57.5 µM), inactives show at the top dose activity change, negative = inhibition, hits mostly inhibitors; 360,000 tested, 6.9% active;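 note: plate controls were vehicle for no effect and reference inhibitor for full effect; nearly all actives have a fitted effect of over 55% in size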
# Target sequence (P08659 whole entry, looked up): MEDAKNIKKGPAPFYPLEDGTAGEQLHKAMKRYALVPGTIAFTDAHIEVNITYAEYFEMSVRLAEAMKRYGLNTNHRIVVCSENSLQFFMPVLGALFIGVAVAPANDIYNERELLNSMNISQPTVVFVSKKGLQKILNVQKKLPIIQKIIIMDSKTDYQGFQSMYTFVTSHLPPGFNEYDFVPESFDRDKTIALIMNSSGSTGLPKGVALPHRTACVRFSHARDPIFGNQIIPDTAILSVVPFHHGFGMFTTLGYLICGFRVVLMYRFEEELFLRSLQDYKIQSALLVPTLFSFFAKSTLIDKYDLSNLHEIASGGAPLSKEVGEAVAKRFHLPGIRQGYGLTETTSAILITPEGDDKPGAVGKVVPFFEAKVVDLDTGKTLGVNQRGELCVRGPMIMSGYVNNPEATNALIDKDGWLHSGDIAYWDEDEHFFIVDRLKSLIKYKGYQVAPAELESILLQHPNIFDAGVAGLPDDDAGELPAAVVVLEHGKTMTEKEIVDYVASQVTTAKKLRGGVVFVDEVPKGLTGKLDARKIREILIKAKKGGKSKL
#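 Biochemical qHTS of compounds, final roughly 60 µM downward over six points, against 10 nM purified firefly luciferase using Km concentrations of substrates (10 uM D-luciferin, 10 uM ATP) in Tris acetate pH 7.5 buffer; luminescence output.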
# uPA surface inh = qHTS for Inhibitors of Cell Surface uPA Generation; cell surface uPA generation assay, qHTS; Potency, µM (doses to about 38.3 µM), without a hit: top-dose activity change, negative = inhibition, most hits filed as inhibitors; 330,000 tested, 0.31% active; active = well fitted inhibition curve with a large enough effect; inconclusive = small, poorly fitted or top-dose-only effect; inactive = no such curve, though single readings can be large or run the other way; tested in mouse RAW 264.7 cells; note: % is set by controls: 0 for no effect and ±100 for the full control effect; nearly all actives have a fitted effect of over 55% in size
# ELG1 genotoxic = qHTS screen for small molecules that induce genotoxicity in human embryonic kidney (HEK293T) cells expressing luciferase-tagged ELG1; HEK293T ELG1-luciferase reporter, luminescence, 16 h; 330,000 tested, 1.3% active; Potency, µM (series often up to 46 µM), for inactives: at the top dose activity change, positive = activation, most hits filed as activators; note: % of control where 0% means no effect; nearly all actives have a fitted effect of over 60% in size
#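 ELG1-luciferase HEK293T cells, 2,000/well; compound pinned in; 16 hr, 37 °C, 5% CO2; ONE-Glo, 30 min RT; luminescence on CCD imager.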
# Rab9 prom act = qHTS Assay for Rab9 Promoter Activators. Potency, µM (titrated, usually from 9.22 µM), inactives show top-dose activation, negative = inhibition, actives largely listed as activators. 320,000 tested, 2.8% active. Huh7 Rab9 promoter-luciferase reporter, luminescence, 24 h; note: % of control where 0% means no effect; nearly all actives have a fitted effect of over 60% in size
#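 Using Huh7 cells stably transfected with Rab9 promoter–luciferase, compounds were incubated 24 h at 37 °C, 5% CO2; luciferase luminescence was read 10 min after reagent addition.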
# SMN2 splice up = qHTS Assay for Enhancers of SMN2 Splice Variant Expression; 210,000 tested, 2.8% active; HEK293 SMN2-luciferase splicing reporter, luminescence, 30-36 h; Potency, µM (titrated, usually from 46.1 µM), inactives show at the top dose activity change, positive = activation, actives largely listed as activators; AID 1458, 2008; note: % of control where 0% means no effect; nearly all actives have a fitted effect of over 55% in size
#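 HEK293 cells carry an SMN2 minigene-luciferase reporter in which exon 7 inclusion puts luciferase in frame. Cells were seeded at 2000 cells/well, attached for 10-12 hours, then exposed to compounds for 30-36 hours at 37C before ONE-Glo luminescence.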
# * = called active by the depositor; ? = inconclusive; · = not tested or not shown; [ ] = dose if it differs, or a comment. Unless noted, calls come from the whole dose curve; as a rule, active = well fitted curve in the direction sought with a large enough effect; inconclusive = small, poorly fitted or top-dose-only effect, or another doubt; inactive = no such curve, though single readings can be large; an effect the other way counts as inactive or inconclusive. Potency is the fitted concentration of half-maximal effect.
SMILES,NPC1 prom act,FLuc modulator,uPA surface inh,ELG1 genotoxic,Rab9 prom act,SMN2 splice up
COc1ccc(/C=C\C(=O)NCC(=O)N/N=C/c2ccc(O)cc2O)cc1,-1.7%,?,-10.6%,?,-0.5%,·
CCOc1ccc(OCC)c(S(=O)(=O)N2CCN(c3cccc(C)c3C)CC2)c1,·,1.5%,·,·,·,-30.2%
Cc1ccc(S(=O)(=O)N/N=C/c2c(F)cccc2Cl)cc1,0.0%,0.5%,-6.5%,-1.6%,3.5%,-5.2%
c1coc(-c2nc3nc4ccccc4nc3n2-c2ccc3c(c2)OCCO3)c1,2.4%,3.79µM*,-2.9%,-5.6%,15.1%,-20.5%
COc1ccc(/C=C2/CSC/C(=C/c3ccc(OC)c(OC)c3)C2=O)cc1OC,·,·,-9.5%,·,·,·
Cc1ccc(NC(=O)NCc2c(C)nn(C)c2C)cc1Cl,?,23.9µM*,0.0%,?,3.98µM*,15.8µM*
COc1ccc(CCNc2ncnc3c2cnn3-c2ccc(F)cc2)cc1,·,-15.5%,·,·,·,·
O=C1c2ccccc2C(=O)c2c(Nc3ccc4c5c(cccc35)C(=O)c3ccccc3-4)cccc21,·,·,·,·,·,-1.3%[9.22 µM]
O=C(Nc1ccc(NC(=O)c2ccccn2)cc1)C(=O)Nc1ccc2c(c1)OCCO2,11.5%,0.4%,-3.1%,10.3%,14.5%,?
CC(/C=N/NC(=O)c1n[nH]c2c1CCC2)=C\c1ccccc1,27.7%,4.78µM*,-13.4%,2.31µM*,2.4%,?
Cc1cccc(NC(=O)Nc2ccc3c(c2)N(C)C(=O)CS3)n1,14.0%,?,5.1%,?,0.1%,4.2%
Cc1cc(C)cc(OCC(=O)Nc2cccc(S(=O)(=O)NC3=NCCC3)c2)c1,-15.6%,-12.2%,?,-1.6%,-1.2%,·
COc1ccc(C(=O)Nc2scc(-c3ccc(Cl)cc3Cl)c2C(N)=O)cc1,2.82µM*,4.78µM*,0.1%,-0.8%,3.16µM*,-8.9%
CC1(C)NC(=O)N(CC(=O)OCC(=O)Nc2cccc(S(N)(=O)=O)c2)C1=O,-3.1%,0.7%,9.0%,-0.3%,-1.4%,3.2%
O=C(Nc1ccccn1)c1ccc(NC(=O)c2ccco2)cc1,2.24µM*,10.7µM*,-2.2%,?,2.24µM*,12.6µM*
CC(C)(C)c1ccc(SCCc2cccnc2)cc1,2µM*,5.36µM*,0.2%,?,3.55µM*,·
C/C(=N\NC(=O)c1cc(Br)ccc1O)c1cccs1,2µM*,10.7µM*,-3.1%,?,3.55µM*,17.8µM*
Nc1ccc(N)c([N+](=O)[O-])c1,·,·,·,·,·,9.8%
COc1ccc(C(=O)CSc2nccn2C)cc1,2.82µM*,16.9µM*,-0.4%,23.1µM*,3.55µM*,·
O=c1ccc(S(=O)(=O)N2CCCC2)cn1Cc1ccc(F)cc1,-0.9%,0.8%,3.4%,0.5%,1.0%,·
Fc1ccc(-c2nc3ccccc3[nH]2)cc1,2.51µM*,12µM*,?,?,2.51µM*,10µM*
CCOc1ccccc1NC(=O)CCc1c(C)nn(-c2ccc(N3CCCCC3)nn2)c1C,2.9%,10.7µM*,-4.6%,-5.5%,21.0%,·
C=CCc1ccc(OCCOc2cccc3ccc(C)nc23)c(OC)c1,-2.3%,10.7µM*,·,-6.2%,3.0%,7.5%
COc1ccc(S(=O)(=O)Nc2ccc3oc4c(c3c2)C(=O)CC(C)(C)C4)cc1,·,2.2%,·,·,·,-39.8%
O=C(COc1ccccc1Cl)Nc1ccc(OCc2cc(=O)n3ccsc3n2)cc1,·,0.7%,·,·,·,-4.5%
SMILES,NPC1 prom act,FLuc modulator,uPA surface inh,ELG1 genotoxic,Rab9 prom act,SMN2 splice up
Cc1cc(C(=O)Nc2cccc3ccccc23)c(C)o1,-6.4%,-16.3%,-2.8%,3.3%,-4.2%,·
CC(=O)Nc1ccc2nc(NC(=O)c3ccco3)sc2c1,1.41µM*,10.7µM*,?,?,2µM*,·
O=C(COc1ccccc1Br)Nc1ccc2c(c1)OCCCO2,1.26µM*,2.13µM*,1.2%,?,1.41µM*,·
CC(=O)N/C(N)=N/c1nc2cc(C)ccc2o1,1.41µM*,5.36µM*,?,9.2µM*,0.794µM*,·
CCC1(C)Cc2nc3sc(C(=O)O)c(N)c3cc2CO1 (centres undefined),7.6%,?,6.0%,9.5%,2.0%,17.1%
CC(C)(C)C(=O)Nc1nc2cc3c(cc2s1)OCO3,2µM*,4.78µM*,?,?,1.12µM*,·
COc1cc(C2NC(=O)NC(C)=C2C(C)=O)ccc1O (centres undefined),-1.2%,-2.9%,0.3%,-0.2%,0.0%,·
CCOC(=O)C1C(=O)C=C(c2ccc(C)cc2)CC1c1cccc([N+](=O)[O-])c1 (centres undefined),-4.0%,10.7µM*,-14.7%,-6.4%,0.4%,·
c1ccc2oc(-c3csc(NCC4CCCO4)n3)cc2c1 (centres undefined),1.58µM*,1.51µM*,2.0%,2.31µM*,0.398µM*,?
Cc1cccnc1NC(=S)NC(=O)c1oc2ccccc2c1C,1.78µM*,19µM*,-4.1%,?,3.16µM*,·
Cn1cccc1/C=C1\CCC/C(=C\c2cccn2C)C1=O,1.26µM*,6.01µM*,-5.1%,1.84µM*,0.891µM*,?
CCOc1ccc2cc(C#N)c(SCC(=O)N3CCC(C)CC3)nc2c1,-0.6%,0.2%,·,0.6%,-3.9%,3.6%
COc1ccc(/C=N/Nc2cc(C)nc(N3CCOCC3)n2)c(OC)c1,0.3%,2.39µM*,3.9%,6.2%,0.2%,·
O=C(c1cnccn1)N1CCC2(CCCN(c3ccc(-c4ccccc4)cc3)C2)CC1,·,·,·,·,·,3.98µM*
O=C(O)c1ccccc1CSc1ccccn1,-2.1%,-10.6%,-0.6%,2.1%,0.0%,-5.3%
Cc1cc(C)cc(OCC(=O)Nc2nc3c(s2)CC(C(C)(C)C)CC3)c1 (centres undefined),·,12µM*,·,·,·,·
Cc1ccc(NC(=O)c2cncc(Br)c2)cc1S(=O)(=O)N(C)C,?,9.53µM*,-2.5%,?,?,11.2µM*
Cn1cc(C(=O)Nc2ccc(Cl)c(Cl)c2)cn1,·,·,1.7%,·,·,·
COc1ccc(NC(=O)Nc2ncccc2C)cc1,?,10.7µM*,-0.1%,?,?,11.2µM*
COc1ccc(NC(=O)c2oc3ccccc3c2NC(=O)Cc2cccs2)cc1,·,-6.6%,·,·,·,?
Cc1nonc1CN(C)C(=O)CC1C(=O)NCCN1Cc1cccc(C(F)(F)F)c1 (centres undefined),-0.5%,1.6%,3.2%,0.9%,-5.0%,·
Cc1c(CCC(=O)N2CCC(C(=O)O)CC2)c(=O)oc2cc3oc4c(c3cc12)CCCC4,0.3%,10.7µM*,5.7%,0.0%,5.0%,·
